Test results published in the supplement of paper PMC11732987, “Enantioselective OTUD7B fragment discovery through chemoproteomics screening and high-throughput optimisation” (Communications Chemistry, 2025).

How the values were obtained:
Assay in all cases: log2 ratio of Biotin-Ahx-Ub-VS probe labelling (fragment/DMSO); higher = less target engagement (more negative = stronger competition), active = hit call of the paper (q ≤ 0.05, log2 ratio ≤ -1)
Settings in all cases: compound concentration: 200 uM; treatment time: 3 h
USP34 = USP34 (UniProt Q70CQ2)
Chain of USP34 (Q70CQ2 whole entry, the tested form may be a part): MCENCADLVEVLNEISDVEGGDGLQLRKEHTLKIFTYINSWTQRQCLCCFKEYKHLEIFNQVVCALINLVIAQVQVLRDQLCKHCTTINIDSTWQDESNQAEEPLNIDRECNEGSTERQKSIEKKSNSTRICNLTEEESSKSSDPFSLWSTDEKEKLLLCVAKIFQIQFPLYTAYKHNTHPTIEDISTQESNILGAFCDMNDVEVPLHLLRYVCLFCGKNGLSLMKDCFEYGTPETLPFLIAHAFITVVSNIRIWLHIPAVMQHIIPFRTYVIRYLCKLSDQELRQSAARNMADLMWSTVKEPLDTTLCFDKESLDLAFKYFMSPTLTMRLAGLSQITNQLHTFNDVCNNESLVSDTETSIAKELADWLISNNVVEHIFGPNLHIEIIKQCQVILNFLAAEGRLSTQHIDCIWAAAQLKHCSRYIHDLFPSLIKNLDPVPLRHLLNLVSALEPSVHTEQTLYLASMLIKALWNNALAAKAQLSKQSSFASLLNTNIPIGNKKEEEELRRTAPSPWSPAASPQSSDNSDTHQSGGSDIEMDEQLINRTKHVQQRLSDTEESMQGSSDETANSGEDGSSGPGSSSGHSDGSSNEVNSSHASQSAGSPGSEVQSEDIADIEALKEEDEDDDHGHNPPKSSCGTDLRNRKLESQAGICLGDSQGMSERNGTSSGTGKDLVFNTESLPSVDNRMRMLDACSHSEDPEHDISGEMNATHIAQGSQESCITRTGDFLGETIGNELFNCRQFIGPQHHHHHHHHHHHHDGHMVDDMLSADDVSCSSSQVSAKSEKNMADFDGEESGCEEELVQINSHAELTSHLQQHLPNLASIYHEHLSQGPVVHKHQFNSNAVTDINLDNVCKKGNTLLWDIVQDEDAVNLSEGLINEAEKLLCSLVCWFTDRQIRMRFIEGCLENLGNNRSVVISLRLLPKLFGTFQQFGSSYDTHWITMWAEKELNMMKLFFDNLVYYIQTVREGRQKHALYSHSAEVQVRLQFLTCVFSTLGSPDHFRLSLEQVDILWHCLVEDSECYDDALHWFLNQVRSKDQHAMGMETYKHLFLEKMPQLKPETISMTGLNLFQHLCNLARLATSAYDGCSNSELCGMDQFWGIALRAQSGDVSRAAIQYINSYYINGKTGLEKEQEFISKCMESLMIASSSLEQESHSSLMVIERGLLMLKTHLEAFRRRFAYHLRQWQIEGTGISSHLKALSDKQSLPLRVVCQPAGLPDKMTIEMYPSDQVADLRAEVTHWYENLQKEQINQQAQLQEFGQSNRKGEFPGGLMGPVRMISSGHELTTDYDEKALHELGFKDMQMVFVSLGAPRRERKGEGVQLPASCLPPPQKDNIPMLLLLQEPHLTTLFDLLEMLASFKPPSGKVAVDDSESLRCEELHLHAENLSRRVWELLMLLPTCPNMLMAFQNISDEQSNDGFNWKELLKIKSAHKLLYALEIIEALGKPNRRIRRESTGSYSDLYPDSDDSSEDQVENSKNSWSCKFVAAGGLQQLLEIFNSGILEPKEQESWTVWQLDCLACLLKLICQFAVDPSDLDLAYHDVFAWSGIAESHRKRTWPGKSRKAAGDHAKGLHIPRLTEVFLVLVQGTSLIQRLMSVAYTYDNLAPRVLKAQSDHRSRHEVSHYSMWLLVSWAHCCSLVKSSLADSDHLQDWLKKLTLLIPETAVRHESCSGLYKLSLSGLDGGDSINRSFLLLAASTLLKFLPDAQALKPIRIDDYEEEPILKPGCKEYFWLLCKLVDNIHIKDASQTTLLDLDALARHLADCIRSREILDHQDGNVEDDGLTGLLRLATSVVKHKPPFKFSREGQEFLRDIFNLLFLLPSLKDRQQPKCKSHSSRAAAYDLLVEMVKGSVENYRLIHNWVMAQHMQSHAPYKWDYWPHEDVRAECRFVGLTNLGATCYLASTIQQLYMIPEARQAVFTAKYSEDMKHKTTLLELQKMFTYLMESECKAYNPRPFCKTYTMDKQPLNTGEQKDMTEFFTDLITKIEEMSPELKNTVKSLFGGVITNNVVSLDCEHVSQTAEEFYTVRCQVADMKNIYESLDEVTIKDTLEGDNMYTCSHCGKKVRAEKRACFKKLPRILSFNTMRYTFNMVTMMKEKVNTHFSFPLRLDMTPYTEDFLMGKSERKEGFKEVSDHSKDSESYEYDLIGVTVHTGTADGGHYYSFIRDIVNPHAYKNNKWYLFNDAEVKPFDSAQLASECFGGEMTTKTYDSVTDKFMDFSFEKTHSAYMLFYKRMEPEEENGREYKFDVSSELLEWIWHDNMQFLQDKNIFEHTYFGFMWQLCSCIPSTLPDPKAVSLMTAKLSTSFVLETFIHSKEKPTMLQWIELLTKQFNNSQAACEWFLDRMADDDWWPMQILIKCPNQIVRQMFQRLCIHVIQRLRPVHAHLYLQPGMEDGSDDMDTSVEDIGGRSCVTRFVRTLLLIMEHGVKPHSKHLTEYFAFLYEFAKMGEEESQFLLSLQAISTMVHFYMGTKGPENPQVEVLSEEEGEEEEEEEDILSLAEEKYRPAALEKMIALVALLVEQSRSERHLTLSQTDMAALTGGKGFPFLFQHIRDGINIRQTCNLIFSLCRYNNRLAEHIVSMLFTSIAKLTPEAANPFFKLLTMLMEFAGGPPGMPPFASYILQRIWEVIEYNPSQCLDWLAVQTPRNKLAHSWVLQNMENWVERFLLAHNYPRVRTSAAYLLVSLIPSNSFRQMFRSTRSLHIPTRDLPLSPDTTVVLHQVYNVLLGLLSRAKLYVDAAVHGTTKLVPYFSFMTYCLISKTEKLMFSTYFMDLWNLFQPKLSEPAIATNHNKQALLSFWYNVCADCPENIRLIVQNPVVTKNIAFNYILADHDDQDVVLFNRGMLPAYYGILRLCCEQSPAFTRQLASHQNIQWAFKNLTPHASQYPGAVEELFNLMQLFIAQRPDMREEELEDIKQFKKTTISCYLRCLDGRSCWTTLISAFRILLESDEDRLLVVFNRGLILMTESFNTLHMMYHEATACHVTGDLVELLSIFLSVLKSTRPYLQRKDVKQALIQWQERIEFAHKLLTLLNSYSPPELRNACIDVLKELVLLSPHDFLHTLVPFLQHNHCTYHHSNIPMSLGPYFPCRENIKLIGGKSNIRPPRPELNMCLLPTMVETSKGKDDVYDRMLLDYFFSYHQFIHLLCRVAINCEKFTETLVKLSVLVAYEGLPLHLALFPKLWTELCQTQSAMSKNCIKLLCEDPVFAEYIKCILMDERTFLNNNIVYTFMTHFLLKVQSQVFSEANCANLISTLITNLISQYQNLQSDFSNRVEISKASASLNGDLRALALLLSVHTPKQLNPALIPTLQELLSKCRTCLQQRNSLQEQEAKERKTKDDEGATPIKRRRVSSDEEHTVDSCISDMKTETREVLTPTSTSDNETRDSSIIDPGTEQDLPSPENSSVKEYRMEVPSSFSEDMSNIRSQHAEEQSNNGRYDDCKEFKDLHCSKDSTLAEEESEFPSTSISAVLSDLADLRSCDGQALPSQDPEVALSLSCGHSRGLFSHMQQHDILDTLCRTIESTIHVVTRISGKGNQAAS
Procedure, shortened: (§1)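 HEK293T lysate, 495 µg per sample in Tris/CHAPS/IGEPAL buffer with protease inhibitors, was treated in triplicate with fragment at 200 µM or vehicle for 3 h and then with Biotin-Ahx-Ub-VS at 0.5 µM final for 1 h. Labelled DUBs were NeutrAvidin-enriched, digested with LysC and trypsin, and run by diaPASEF LC-MS/MS. Spectronaut label-free quantities were global-median-normalised, and values are average log2 fragment/vehicle ratios by unpaired t-test on proteins with ≥2 unique peptides.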

USP36 = biological target: T1, USP36 (UniProt Q9P275)
T1 sequence (whole entry): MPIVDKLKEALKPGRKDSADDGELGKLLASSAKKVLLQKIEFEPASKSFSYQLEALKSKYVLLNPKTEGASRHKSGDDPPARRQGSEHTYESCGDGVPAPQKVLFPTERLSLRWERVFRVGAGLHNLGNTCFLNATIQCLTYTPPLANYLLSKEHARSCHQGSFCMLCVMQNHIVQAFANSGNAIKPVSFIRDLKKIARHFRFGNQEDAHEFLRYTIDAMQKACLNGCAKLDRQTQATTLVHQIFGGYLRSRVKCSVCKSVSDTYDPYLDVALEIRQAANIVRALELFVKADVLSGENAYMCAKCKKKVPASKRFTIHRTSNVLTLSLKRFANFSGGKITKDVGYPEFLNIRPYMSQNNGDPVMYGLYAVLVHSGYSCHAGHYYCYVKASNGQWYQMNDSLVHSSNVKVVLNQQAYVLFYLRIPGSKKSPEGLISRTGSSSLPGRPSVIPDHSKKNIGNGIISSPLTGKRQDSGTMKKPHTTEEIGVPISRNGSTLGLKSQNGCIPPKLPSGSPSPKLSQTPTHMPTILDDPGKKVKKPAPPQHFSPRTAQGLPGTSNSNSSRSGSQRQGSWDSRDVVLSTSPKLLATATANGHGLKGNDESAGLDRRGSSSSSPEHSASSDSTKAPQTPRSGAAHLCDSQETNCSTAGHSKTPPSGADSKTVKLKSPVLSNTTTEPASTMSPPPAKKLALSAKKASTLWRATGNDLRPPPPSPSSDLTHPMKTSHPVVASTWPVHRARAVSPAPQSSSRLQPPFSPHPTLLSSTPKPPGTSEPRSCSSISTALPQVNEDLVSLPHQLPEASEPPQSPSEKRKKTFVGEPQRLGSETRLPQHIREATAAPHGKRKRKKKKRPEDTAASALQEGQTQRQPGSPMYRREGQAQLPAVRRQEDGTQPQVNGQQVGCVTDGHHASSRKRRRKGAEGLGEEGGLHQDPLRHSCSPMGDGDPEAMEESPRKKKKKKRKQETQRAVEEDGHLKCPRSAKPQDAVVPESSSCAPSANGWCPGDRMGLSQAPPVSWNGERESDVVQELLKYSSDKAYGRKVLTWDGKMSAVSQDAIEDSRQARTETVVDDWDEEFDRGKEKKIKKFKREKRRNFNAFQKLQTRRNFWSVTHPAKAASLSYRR
Procedure, shortened: as §1

USP38 = biological target: T2, USP38 (UniProt Q8NB14)
T2 sequence (whole entry): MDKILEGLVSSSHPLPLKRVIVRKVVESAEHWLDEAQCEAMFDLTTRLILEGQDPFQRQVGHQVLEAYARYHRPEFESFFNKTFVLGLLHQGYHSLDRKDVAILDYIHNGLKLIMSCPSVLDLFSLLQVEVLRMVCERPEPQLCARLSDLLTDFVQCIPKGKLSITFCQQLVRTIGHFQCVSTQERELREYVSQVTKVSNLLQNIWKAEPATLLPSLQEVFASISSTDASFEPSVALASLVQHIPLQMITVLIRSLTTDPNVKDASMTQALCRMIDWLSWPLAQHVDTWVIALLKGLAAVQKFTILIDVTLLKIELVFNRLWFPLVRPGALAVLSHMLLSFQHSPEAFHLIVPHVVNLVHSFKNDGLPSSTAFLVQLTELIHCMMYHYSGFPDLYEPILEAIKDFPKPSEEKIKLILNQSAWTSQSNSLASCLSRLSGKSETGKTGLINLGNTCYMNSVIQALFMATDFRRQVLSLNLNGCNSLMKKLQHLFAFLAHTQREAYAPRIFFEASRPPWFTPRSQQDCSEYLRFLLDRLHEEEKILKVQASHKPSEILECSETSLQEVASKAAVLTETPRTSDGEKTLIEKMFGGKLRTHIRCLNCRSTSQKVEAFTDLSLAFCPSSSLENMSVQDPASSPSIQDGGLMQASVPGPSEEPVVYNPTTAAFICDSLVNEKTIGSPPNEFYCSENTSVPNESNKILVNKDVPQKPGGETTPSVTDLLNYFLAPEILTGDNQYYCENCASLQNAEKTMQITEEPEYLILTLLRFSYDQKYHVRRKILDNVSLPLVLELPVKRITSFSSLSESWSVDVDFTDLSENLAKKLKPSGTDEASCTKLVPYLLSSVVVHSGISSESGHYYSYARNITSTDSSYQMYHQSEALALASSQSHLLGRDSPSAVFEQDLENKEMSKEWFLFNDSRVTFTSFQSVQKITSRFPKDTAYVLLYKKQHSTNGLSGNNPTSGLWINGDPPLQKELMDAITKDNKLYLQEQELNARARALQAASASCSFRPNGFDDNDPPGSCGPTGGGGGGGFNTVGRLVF
Procedure, shortened: as §1

USP39 = biological target: T3, USP39 (UniProt Q53GS9)
T3 sequence (whole entry): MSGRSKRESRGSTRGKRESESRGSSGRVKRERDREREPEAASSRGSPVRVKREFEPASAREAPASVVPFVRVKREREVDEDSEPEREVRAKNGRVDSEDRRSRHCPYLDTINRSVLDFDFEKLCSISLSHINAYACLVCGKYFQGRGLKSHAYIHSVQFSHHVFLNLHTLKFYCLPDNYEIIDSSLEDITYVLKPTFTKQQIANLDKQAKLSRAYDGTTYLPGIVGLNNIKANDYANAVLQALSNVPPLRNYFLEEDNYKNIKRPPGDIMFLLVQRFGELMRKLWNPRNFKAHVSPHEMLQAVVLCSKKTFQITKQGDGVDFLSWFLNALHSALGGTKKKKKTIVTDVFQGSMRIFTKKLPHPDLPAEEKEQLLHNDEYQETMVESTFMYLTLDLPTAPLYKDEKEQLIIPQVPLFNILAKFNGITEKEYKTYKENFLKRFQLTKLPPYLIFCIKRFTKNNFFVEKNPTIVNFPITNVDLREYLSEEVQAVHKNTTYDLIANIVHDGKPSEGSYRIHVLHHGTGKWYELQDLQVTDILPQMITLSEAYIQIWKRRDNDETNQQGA
Procedure, shortened: as §1

USP4 = biological target: T4, USP4 (UniProt Q13107)
T4 sequence (whole entry): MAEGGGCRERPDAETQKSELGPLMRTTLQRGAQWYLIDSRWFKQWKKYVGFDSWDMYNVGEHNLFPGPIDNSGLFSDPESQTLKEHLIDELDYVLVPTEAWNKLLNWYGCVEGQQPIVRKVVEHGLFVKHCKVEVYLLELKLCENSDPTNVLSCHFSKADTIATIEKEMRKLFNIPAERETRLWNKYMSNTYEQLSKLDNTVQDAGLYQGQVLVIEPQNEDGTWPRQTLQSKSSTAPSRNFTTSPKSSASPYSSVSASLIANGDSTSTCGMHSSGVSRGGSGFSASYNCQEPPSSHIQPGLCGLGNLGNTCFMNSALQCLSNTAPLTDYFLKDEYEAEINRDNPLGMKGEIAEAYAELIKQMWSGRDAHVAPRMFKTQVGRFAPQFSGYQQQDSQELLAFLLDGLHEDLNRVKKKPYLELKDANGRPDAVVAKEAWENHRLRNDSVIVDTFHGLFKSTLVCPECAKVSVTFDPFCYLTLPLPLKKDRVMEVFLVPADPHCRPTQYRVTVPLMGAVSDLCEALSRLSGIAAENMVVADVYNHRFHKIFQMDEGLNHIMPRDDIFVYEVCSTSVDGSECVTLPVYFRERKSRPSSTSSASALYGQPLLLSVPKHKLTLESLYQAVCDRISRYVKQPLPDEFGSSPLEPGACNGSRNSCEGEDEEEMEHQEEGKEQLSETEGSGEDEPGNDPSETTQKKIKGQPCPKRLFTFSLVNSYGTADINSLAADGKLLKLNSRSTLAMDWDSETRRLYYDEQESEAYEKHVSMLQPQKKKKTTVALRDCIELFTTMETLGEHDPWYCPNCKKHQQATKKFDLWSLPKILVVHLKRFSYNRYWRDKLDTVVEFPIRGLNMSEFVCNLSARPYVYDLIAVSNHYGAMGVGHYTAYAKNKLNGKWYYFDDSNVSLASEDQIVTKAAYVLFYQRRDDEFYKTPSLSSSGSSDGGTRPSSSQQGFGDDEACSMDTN
Procedure, shortened: as §1

Measured: log2 ratio of Biotin-Ahx-Ub-VS probe labelling

O=C(CCl)Nc1ccc(N2CCCC2=O)cc1
inactive: USP34 0.0377 | USP36 0.2 | USP38 0.147 | USP39 -0.106 | USP4 0.0532
